In PubChem BioAssay (NCI):
Compounds without any hit were thinned out: in the full panel of roughly 83,000, 20% have a hit.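 How to read the values: 0–100, growth inhibition (40 = 60% inhibited); 0, no net growth; -100 to 0, cell death (-40 = 40% of starting cells died; -100 = all dead).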 Active and inactive are the calls of the source. Rule for the calls: active = growth percent below 10; inactive = the rest.

Columns and labels:
Experiment in all cases: NCI-60 one-dose screen, 48 h (100 = growth as untreated, 0 = no growth, -100 = all killed)
Settings in all cases: 10 µM unless noted
[1] = system: NCI-H23 lung
[2] = system: NCI-H226 lung
[3] = system: NCI-H322M lung
[4] = system: HOP-62 NSCLC
[5] = system: NCI-H460 lung
[6] = system: NCI-H522 lung
[7] = system: A549/ATCC NSCLC
[8] = system: 786-0 renal
[9] = system: COLO 205 colon
[10] = system: DU-145 prostate
[11] = system: K-562 leukemia
[12] = system: MALME-3M melanoma
[13] = system: MDA-MB-231 breast
[14] = system: RXF 393 renal
[15] = system: SF-268 CNS
[16] = system: SF-295 CNS
[17] = system: SF-539 CNS
[18] = system: UACC-257 melanoma
[19] = system: M14 melanoma

Measured: growth

Cc1cc(-c2ccc(N=Nc3c(S(=O)(=O)O)cc4cc(S(=O)(=O)O)cc(O)c4c3O)c(C)c2)ccc1N=Nc1c(S(=O)(=O)O)cc2cc(S(=O)(=O)O)cc(O)c2c1O
inactive: [1] 101% | [2] 99.3% | [3] 80.7% | [4] 82.7% | [5] 130% | [6] 99.3% | [7] 101% | [8] 113% | [9] 92% | [10] 112% | [11] 125% | [12] 100% | [13] 107% | [14] 80.1% | [15] 104% | [16] 94.1% | [17] 101% | [18] 102% | [19] 103%

CC(=O)Cc1ccccn1
inactive: [1] 104% | [2] 98% | [3] 110% | [4] 108% | [5] 105% | [6] 92.5% | [7] 104% | [8] 101% | [9] 133% | [10] 107% | [11] 100% | [12] 106% | [13] 105% | [14] 119% | [15] 98.7% | [16] 84.1% | [17] 99.7% | [18] 103% | [19] 102%

Cc1ccc(C)c(NC(=O)c2sc3c(=O)[nH]cnc3c2C)c1
inactive: [1] 93.4% | [2] 106% | [3] 103% | [4] 80.8% | [5] 81.9% | [6] 64.9% | [7] 74.6% | [8] 89.9% | [9] 83.3% | [10] 108% | [11] 29.6% | [12] 62.6% | [13] 97.4% | [14] 90.1% | [15] 101% | [16] 73.3% | [17] 94.2% | [18] 94.5% | [19] 57.8%

O/N=C/c1ccncc1
inactive: [1] 101% | [2] 107% | [3] 110% | [4] 104% | [5] 106% | [6] 83.7% | [7] 96.5% | [8] 109% | [9] 108% | [10] 103% | [11] 106% | [12] 98.7% | [13] 118% | [14] 122% | [15] 111% | [16] 96% | [17] 115% | [18] 100% | [19] 115%

CS(=O)(=O)c1ccc(Cl)c([N+](=O)[O-])c1
active: [11] 1.69%
inactive: [1] 103% | [2] 107% | [3] 149% | [4] 105% | [5] 86.9% | [6] 95.8% | [7] 119% | [8] 98.3% | [9] 111% | [10] 33.9% | [12] 132% | [13] 109% | [14] 113% | [15] 81.5% | [16] 102% | [17] 102% | [18] 116% | [19] 108%

Cc1ccncc1NC=O
inactive: [1] 101% | [2] 101% | [3] 102% | [4] 109% | [5] 106% | [6] 99.1% | [7] 102% | [8] 103% | [9] 110% | [10] 113% | [11] 107% | [12] 105% | [13] 110% | [14] 111% | [15] 104% | [16] 104% | [17] 102% | [18] 106% | [19] 96.4%

CNC(=O)OC1C(O[C@H]2C[C@H]3[C@@H]4CC=C5C[C@@H](O)CC[C@]5(C)[C@H]4CC[C@]3(C)[C@H]2[C@H](C)C(=O)CCC(C)C)OCC(O)C1OC1OCC(O)C(O)C1OC(=O)c1ccc(OC)cc1 (stereo partly drawn)
inactive: [1] 39.3% | [3] 57.6% | [7] 11.5% | [10] 42% | [13] 32.5%
active: [2] 3.4% | [4] 0.544% | [5] 1.55% | [6] -35.8% | [8] -14.3% | [9] -42.8% | [11] -20.5% | [12] 4.11% | [14] -64.4% | [15] 0.344% | [16] -63.3% | [17] -53.5% | [18] -54.9% | [19] -65.5%

CC(C)=CC[C@@H]1CC2(CC=C(C)C)C(=O)C(OC3(C(=O)c4ccccc4)C(=O)C4(CC=C(C)C)C[C@@H](CC=C(C)C)C(C)(C)C(CC=C(C)C)(C4=O)C3=O)(C(=O)c3ccccc3)C(=O)C(CC=C(C)C)(C2=O)C1(C)C (stereo partly drawn)
inactive: [1] 10.3% | [8] 11.6% | [15] 14.5%
active: [2] -4.96% | [3] 3.49% | [4] 0.307% | [5] -9.89% | [6] -28.8% | [7] 6% | [9] -22.3% | [10] 2.13% | [11] 4.86% | [12] -28.8% | [13] -11.3% | [14] 4.28% | [16] -13.4% | [17] -18.5% | [18] -19.7% | [19] -2.59%

COc1cc(NCCC2CCCCN2)c2ncccc2c1OC (stereo not drawn)
inactive: [1] 49.1% | [2] 117% | [3] 116% | [4] 102% | [5] 80.3% | [7] 82.1% | [8] 90.1% | [9] 78.1% | [10] 87.5% | [11] 64.7% | [12] 134% | [13] 74.2% | [14] 111% | [15] 92.9% | [16] 110% | [17] 92% | [18] 66.3% | [19] 92.1%
active: [6] -7.89%

Nc1c(C(=O)Nc2ccccc2)sc2nc3c(cc12)C(=O)CCC3
active: [6] -33.8% | [9] -18.4% | [10] 0.618% | [14] -9.9% | [16] -12.4% | [17] 0.845% | [19] 1.11%
inactive: [1] 39.5% | [2] 68% | [3] 67.1% | [4] 39.9% | [5] 12.9% | [7] 19.7% | [8] 36.2% | [11] 17.1% | [12] 76.2% | [13] 52.1% | [15] 53.4% | [18] 52.8%

CC(C)[C@@]12C[C@@H](OC(=O)[C@H]3CO3)[C@@](C)(O1)[C@@H]1CC[C@@H](C)[C@H]1[C@@H]2OC(=O)/C=C/c1ccccc1
inactive: [1] 88.4% | [2] 54.1% | [3] 85.4% | [4] 72% | [5] 89.8% | [6] 72.2% | [7] 61.5% | [8] 91.3% | [9] 109% | [10] 102% | [11] 90.1% | [12] 87% | [13] 78.7% | [14] 59.6% | [15] 54.8% | [16] 85.2% | [17] 91.1% | [18] 68.3% | [19] 102%

C=C1C[C@@]2(C)C(CC[C@]3(C)C2CC=C2C4CC(C)(C)C[C@@H](OC(=O)/C(C)=C\C)[C@]4(C(=O)O)CC[C@]23C)C(C)(C)C1=O (stereo partly drawn)
active: [1] -45.6% | [2] -72.8% | [5] -37.2% | [6] -6.98% | [7] -2.25% | [8] -77.9% | [9] -11.2% | [11] 1.39% | [14] -75.6% | [17] -19.8% | [19] -14.2%
inactive: [3] 46.7% | [4] 25.9% | [10] 10.3% | [12] 36.5% | [13] 22.7% | [15] 50.4% | [16] 59.8% | [18] 17.1%

COc1ccc(CNc2c3ccccc3nc3ccccc23)cc1F
active: [5] 6.34% | [9] 8.7% | [11] 4.81%
inactive: [1] 27% | [2] 43% | [3] 31.6% | [4] 44.5% | [6] 36.2% | [7] 22.8% | [8] 26% | [10] 27.2% | [12] 23.6% | [13] 29.2% | [14] 11.1% | [15] 49.1% | [16] 20.1% | [17] 18.2% | [18] 37.8% | [19] 19.9%

O=C1/C(=C/N2N=C(c3ccc(Cl)cc3)CC2c2ccccc2O)SC(=S)N1c1cccc(C(F)(F)F)c1 (stereo not drawn)
inactive: [1] 53.8% | [2] 63.3% | [3] 71.4% | [4] 69.1% | [5] 44.6% | [6] 30.3% | [7] 38.6% | [8] 66.4% | [9] 71.2% | [10] 63.4% | [11] 42.6% | [12] 79.6% | [13] 44% | [14] 67.4% | [15] 48.1% | [16] 64.7% | [17] 76.1% | [18] 94.5% | [19] 48.2%

CN(C)c1nc(-c2cccs2)n2nc(-c3ccco3)cc2n1
inactive: [1] 87.2% | [2] 90.2% | [3] 106% | [4] 106% | [5] 98.4% | [6] 96.2% | [7] 101% | [8] 96.1% | [9] 126% | [10] 116% | [11] 106% | [12] 121% | [13] 82.6% | [14] 83.7% | [15] 104% | [16] 106% | [17] 93.6% | [18] 113% | [19] 98%

COc1ccc(N=C2CSc3nnc(-c4cc(F)c(Cl)cc4Cl)n3N2)cc1
inactive: [2] 27.9% | [18] 38.5%
active: [1] -22.1% | [3] 6.08% | [4] -33.7% | [5] -63.2% | [6] -27.7% | [7] -21.1% | [8] -44.5% | [9] -21.1% | [10] -48.9% | [11] -58.4% | [12] -45.1% | [13] -4.51% | [14] -52.7% | [15] 7.12% | [16] -16.2% | [17] -67.3% | [19] -44.7%

CCCCOc1nc2ccccc2cc1/C=C/c1cc(/C=C/c2cc3ccccc3nc2OCCCC)n(-c2ccccc2)n1
inactive: [1] 103% | [2] 95.5% | [3] 94.9% | [4] 91.2% | [5] 103% | [6] 85.8% | [7] 102% | [8] 107% | [9] 99.6% | [10] 113% | [11] 99% | [12] 104% | [13] 103% | [14] 106% | [15] 107% | [16] 114% | [17] 110% | [18] 96.4% | [19] 99.7%
